Measurements: PubChem BioAssay AID624331 (National Center for Advancing Translational Sciences (NCATS), 2012)
Records with an inconclusive call do not appear. Where a call stands in place of a potency, no number is given. Calls of active or inactive are those of the source. The call rests on the fitted dose curve; in most records, active means well fitted activation curve with a large enough effect; inconclusive means small, poorly fitted or top-dose-only effect; inactive means no such curve, though single readings can be large or run the other way.

Assay: qHTS assay for re-activators of p53 using a Luc reporter: Hit Validation with no p53 Expressed
Details: p53-null cells, luciferase reporter counter-screen; series mostly up to 46.1 µM
Method in brief: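 Without p53 expression, cells (1000/well, Opti-MEM + 10% FBS) were exposed 24 h at 37 deg C to compounds in a 1:5 series from 10 mM stock (top 46.1 µM in well). Luminescent signal read 10 min after Amplite addition; actives flag unspecific activation.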
Potency means the concentration at half of the fitted maximal effect.

| SMILES | Potency |
| --- | --- |
| CCOc1ccc(/C=N/NC(=O)CN2CCSCC2)cc1 | inactive |
| Cc1ccc(OCCN2CCOCC2)cc1C | inactive |
| COc1cccc(/C=N/Nc2cc(-n3nc(C)cc3-c3ccccc3)ncn2)c1O | inactive |
| O=C(NCCCNC1CCCCC1)c1ccc(/C=N/O)nc1 | inactive |
| O=S(=O)(CCOc1ccccc1)c1nc2ccccc2[nH]1 | inactive |
| Cc1ccc(-c2nc(-c3cccnc3)no2)c(C)c1 | inactive |
| Cc1cc(-n2c(C)cc(C(=O)COc3cc(F)ccc3[N+](=O)[O-])c2C)no1 | inactive |
| O=C(/C=C/c1ccco1)Nc1ccccn1 | inactive |
| O=C(NNC1=C(C(=O)C(F)(F)F)CCC1)c1cccc(O)c1 | inactive |
| Cc1nc(NC(=O)C2CC3CCCC(C2)C3=O)sc1C (centres undefined) | inactive |
| CC(=O)Nc1ccc(Nc2cc(C)nc3c(-c4ccccc4)cnn23)cc1 | inactive |
| O=C(CC(Nc1ccc(F)cc1)C(=O)OCC(=O)c1cccs1)c1ccccc1 (centres undefined) | inactive |
| COc1ccc(/C(C)=N/Nc2nccnc2Cl)cc1 | inactive |
| CN(C)c1ccc(NC(=O)CCCc2ccccc2)cc1 | inactive |
| COc1ccc(-n2cc(-c3ccccc3)[nH]c2=S)cc1 | inactive |
| CCOc1ccc(NC(=O)C(c2ccccn2)N(C(=O)CCl)c2ccc(OC)cc2)cc1 (centres undefined) | inactive |
| COC(=O)c1cn[nH]c1NC(=S)Nc1ccc(C)cc1Cl | inactive |
| Cc1ccc(NC(=O)c2cc(C)n(-c3ccccc3)c2C)cc1 | inactive |
| CCOC(=O)C1CCN(S(=O)(=O)Cc2ccccc2)C1=O (centres undefined) | inactive |
| O=C(Oc1c(Cl)cc(Cl)c2cccnc12)c1cccc([N+](=O)[O-])c1 | inactive |

| SMILES | Potency |
| --- | --- |
| CC(=O)N1CCN(C(=O)COC(=O)COc2c(C)cc(C)cc2C)CC1 | inactive |
| CC(Sc1nc(N)cc(=O)[nH]1)C(=O)NNC(=O)c1cccc(Cl)c1 (centres undefined) | inactive |
| Cc1cc(C(=O)COc2ncnc3sccc23)c(C)n1C1CC1 | inactive |
| N#Cc1cnc(Oc2ccc(Cl)cc2)nc1N | inactive |
| CCC(=O)c1ccc(OC(=O)Cc2ccc(OC)cc2)cc1 | inactive |
| O=C(Nc1ccc(Cl)cc1C(F)(F)F)c1ccccc1 | inactive |
| Cn1c(C(=O)Nc2ccc3c(c2)OCCO3)cc2sccc21 | 1.16 µM (active) |
| O=c1[nH]c2ccc(N/C(=N/S(=O)(=O)c3ccccc3)c3ccccc3)cc2[nH]1 | inactive |
| N/C(=N\c1nc2ccccc2o1)NC(=O)c1ccc(F)cc1 | inactive |
| O=C(NNC(=S)NC1CCCCC1)c1cccs1 | inactive |
| COc1nnc(-c2ccc(C)c(S(=O)(=O)N(C)C)c2)c2ccccc12 | inactive |
| COC(=O)CSc1nc2cc(OC)ccc2cc1C#N | inactive |
| O=C(Nc1ccc(NC(=O)C23CC4CC(CC(C4)C2)C3)cn1)c1ccco1 | inactive |
| Cc1ccc(C)n1-c1sc2c(c1C(=O)O)CCCC2 | inactive |
| C=CCn1c(C)cc(C(=O)CSc2nc3ccccc3o2)c1C | inactive |
| COc1ccc(NC(=O)c2ccccc2)cc1 | inactive |
| c1nc(C2CCCCC2)cc2cc3c(cc12)OCO3 | inactive |
| O=C(COC(=O)C12CC3CC(CC(O)(C3)C1)C2)Nc1ccc(Br)cc1F | inactive |
| CC1CC1C(=O)Nc1nc2ccc(S(C)(=O)=O)cc2s1 (centres undefined) | inactive |
